Assay outcomes deposited in PubChem by Sanford-Burnham Center for Chemical Genomics.
CYP2C9 act: activators of human CYP2C9 | recombinant CYP2C9, luciferin-H conversion, luminescence; active compounds read high; factor 1 = untreated enzyme, 0 = blocked | P11712 | activation factor at 5 µM | AID 1024 | 96,000 tested, 1.4% active;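 active = activation factor of 2 or more for CYP2C9 at a 5 µM dose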;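 note: 0 = sulfaphenazole-blocked wells and 1 = vehicle-only wells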
CYP2C19 act: activators of human cytochrome P450 2C19; P33261; activation factor at 5 µM; recombinant CYP2C19, luciferin-H EGE luminescence; active compounds read high; 0 = fully inhibited enzyme, 1 = untreated enzyme; 96,000 tested, under 10 active;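 active = activation factor of at least 2 at 5 µM in the primary screen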;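 note: 0 = wells with 2.5 mM tranylcypromine and 1 = vehicle-only wells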
Mac1 fbg enh: enhancers of human CD11b/CD18 binding to fibrinogen | P05107+P11215 | K562 CD11b/CD18 adhesion to fibrinogen, ATPlite luminescence | activation, % at 10 µM | 93,000 tested, 0.07% active | AID 1499;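 active = 10 µM primary screen giving 50% or more activity, confirmed by 40% or more on retest at that dose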
Target sequence (P05107 whole entry, looked up, other chains not shown): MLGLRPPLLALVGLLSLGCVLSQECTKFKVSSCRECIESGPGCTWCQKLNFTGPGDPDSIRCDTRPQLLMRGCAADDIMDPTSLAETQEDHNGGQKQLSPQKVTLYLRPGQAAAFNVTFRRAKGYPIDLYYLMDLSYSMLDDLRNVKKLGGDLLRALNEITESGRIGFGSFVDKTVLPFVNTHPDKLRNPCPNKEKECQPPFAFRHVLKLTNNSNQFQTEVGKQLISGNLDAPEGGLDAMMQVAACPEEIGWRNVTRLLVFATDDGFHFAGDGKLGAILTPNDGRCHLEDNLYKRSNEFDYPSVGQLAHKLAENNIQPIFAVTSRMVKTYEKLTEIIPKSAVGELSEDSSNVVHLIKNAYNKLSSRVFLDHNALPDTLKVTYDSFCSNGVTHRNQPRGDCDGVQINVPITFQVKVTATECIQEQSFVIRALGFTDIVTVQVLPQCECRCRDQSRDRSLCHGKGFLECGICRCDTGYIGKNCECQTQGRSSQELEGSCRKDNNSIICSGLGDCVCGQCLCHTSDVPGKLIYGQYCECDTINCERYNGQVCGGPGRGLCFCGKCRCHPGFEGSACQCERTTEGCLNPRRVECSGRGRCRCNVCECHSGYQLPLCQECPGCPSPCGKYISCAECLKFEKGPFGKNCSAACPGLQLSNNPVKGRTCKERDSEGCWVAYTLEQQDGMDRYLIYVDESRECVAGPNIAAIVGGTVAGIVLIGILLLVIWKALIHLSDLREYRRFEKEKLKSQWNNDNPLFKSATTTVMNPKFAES
CYP2C9 inhib: inhibitors of human CYP2C9 | P11712 | CYP2C9 Supersomes, luciferin-H conversion, luminescence | inhibition, % at 5 µM | 96,000 tested, 20% active | AID 777;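 active = blocking of liver enzyme CYP2C9 beyond about 50% at 5 µM, limit read from the data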
Mac1 fbg inh: inhibitors of human CD11b/CD18 binding to fibrinogen; 93,000 tested, 0.54% active; P05107+P11215; K562 CD11b/CD18 adhesion to fibrinogen, ATPlite luminescence; Mn2+ added to activate the integrin; inhibition, % at 10 µM; AID 1497;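 active = primary inhibition of 50% or more at 10 µM, then 40% or more on retest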
CYP2C19 inh: human CYP2C19 inhibition; AID 778; 96,000 tested, 21% active; CYP2C19 Supersomes, luciferin-H EGE luminescence, 30 min; inhibition, % at 5 µM; P33261;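 active = CYP2C19 inhibition above a set limit at 5 µM in the primary screen, cut at about 50% in these data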;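 note: plate controls were negative control wells for no effect and 2.5 mM tranylcypromine positive control for full effect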
The depositor's hits bear a star. Sampled rows, rich in hits. Any-hit rate of the full collection: about 28%.

Results for Cc1cccc(NC(=O)CN(C)S(=O)(=O)c2cccs2)c1 ?
CYP2C9 act: 0.6; CYP2C19 act: 0.2; Mac1 fbg enh: -4; CYP2C9 inhib: 38; Mac1 fbg inh: 5; CYP2C19 inh: 80*

Results for COCC(C)n1c(C)cc(C(=O)CSc2nc3ccccc3c(=O)[nH]2)c1C (stereo unspecified) ?
CYP2C9 act: 0.9; CYP2C19 act: 0.6; Mac1 fbg enh: -1; CYP2C9 inhib: 14; Mac1 fbg inh: 12; CYP2C19 inh: 43

How did O=S(=O)(c1ccc2c(c1)OCCO2)N1CCN(c2cccc(Cl)c2)CC1 do in these assays?
CYP2C9 act: 0.4; CYP2C19 act: 0.1; Mac1 fbg enh: -4; CYP2C9 inhib: 58*; Mac1 fbg inh: 15; CYP2C19 inh: 89*

What do the screens show for `CC(C)(C)C(=O)NC(=S)Nc1sc2c(c1C#N)CCCCC2`?
Mac1 fbg enh: 13; Mac1 fbg inh: 22

Results for COC(=O)c1ccc(CSc2nc(-c3ccccc3)cs2)o1 ?
CYP2C9 act: 0.4; CYP2C19 act: 0.8; Mac1 fbg enh: -2; CYP2C9 inhib: 56*; Mac1 fbg inh: 8; CYP2C19 inh: 25

How did CC(C)(C)N=C1NC(=NC(C)(C)C)c2ccccc21 do in these assays?
CYP2C9 act: 0.9; CYP2C19 act: 1; Mac1 fbg enh: 3; CYP2C9 inhib: 9; Mac1 fbg inh: -2; CYP2C19 inh: -1

Results for CCOC(=O)C1=C(C)NC2=C(C(=O)CC(c3ccc(OC)c(OC)c3)C2)C1c1ccc(C)o1 (stereo unspecified) ?
CYP2C9 act: 0.4; CYP2C19 act: 0.8; Mac1 fbg enh: -1; CYP2C9 inhib: 59*; Mac1 fbg inh: 8; CYP2C19 inh: 19

How did Cn1c(N)c(C(=O)c2cc(-c3ccccn3)nc3ccccc23)c(=O)[nH]c1=O do in these assays?
CYP2C9 act: 0.8; CYP2C19 act: 0.9; Mac1 fbg enh: 1; CYP2C9 inhib: 20; Mac1 fbg inh: 17; CYP2C19 inh: 9

How did O=c1c2c(-c3ccccc3)csc2ncn1/N=C/c1c2ccccc2cc2ccccc12 do in these assays?
CYP2C9 act: 0.2; CYP2C19 act: 0.8; Mac1 fbg enh: -2; CYP2C9 inhib: 85*; Mac1 fbg inh: -6; CYP2C19 inh: 15

How did CC1CCCCN1CCCNC(=O)c1ccc2c(=O)n(CCc3ccccc3)c(=O)[nH]c2c1 (stereo unspecified) do in these assays?
CYP2C9 act: 0.2; CYP2C19 act: 0.1; Mac1 fbg enh: -2; CYP2C9 inhib: 79*; Mac1 fbg inh: -2; CYP2C19 inh: 87*

How did CCc1cc(=O)oc2cc(C)c(CN3CCCC3)c(O)c12 do in these assays?
CYP2C9 act: 1.1; CYP2C19 act: 1.2; Mac1 fbg enh: 1; CYP2C9 inhib: -9; Mac1 fbg inh: -10; CYP2C19 inh: -16

How did O=C(CSCc1ccc(Cl)cc1)NCC1CCCO1 (stereo unspecified) do in these assays?
CYP2C9 act: 0.9; CYP2C19 act: 0.7; Mac1 fbg enh: -1; CYP2C9 inhib: 11; Mac1 fbg inh: -12; CYP2C19 inh: 32

What do the screens show for `COCCCNC(=O)C1CCN(C(=O)Nc2ccc(Cl)cc2)CC1`?
CYP2C9 act: 0.9; CYP2C19 act: 0.9; Mac1 fbg enh: 6; CYP2C9 inhib: 14; Mac1 fbg inh: -53; CYP2C19 inh: 12

How did COc1ccc(OC)c(C(c2nnnn2C2CCCC2)N2CCc3ccccc3C2)c1 (stereo unspecified) do in these assays?
CYP2C9 act: 0.5; CYP2C19 act: 0.2; Mac1 fbg enh: -2; CYP2C9 inhib: 54*; Mac1 fbg inh: 1; CYP2C19 inh: 80*

Results for O=C(COC(=O)C1CCN(S(=O)(=O)c2ccc3c(c2)OCCO3)CC1)Nc1cc(C(F)(F)F)ccc1Cl ?
Mac1 fbg enh: 0; Mac1 fbg inh: 0

Results for CCOC(=O)c1c(C(F)(F)F)nc2ncccn12 ?
CYP2C9 act: 1.1; CYP2C19 act: 1; Mac1 fbg enh: -3; CYP2C9 inhib: -8; Mac1 fbg inh: 1; CYP2C19 inh: 0

Results for COc1ccc(CN2CCN(S(=O)(=O)c3ccc(C)cc3)CC2)cc1Br ?
CYP2C9 act: 0.5; CYP2C19 act: 0.8; Mac1 fbg enh: -3; CYP2C9 inhib: 45; Mac1 fbg inh: 13; CYP2C19 inh: 23

What do the screens show for `O=C(CCN1CCN(c2ccc(Cl)cc2)CC1)Nc1ccccc1F`?
CYP2C9 act: 0.5; CYP2C19 act: 0.7; Mac1 fbg enh: 6; CYP2C9 inhib: 51*; Mac1 fbg inh: -12; CYP2C19 inh: 32

How did CNCc1ccc(OCc2ccccc2)c(OC)c1 do in these assays?
CYP2C9 act: 1; CYP2C19 act: 0.7; Mac1 fbg enh: 6; CYP2C9 inhib: 3; Mac1 fbg inh: 1; CYP2C19 inh: 33

How did CCCCC(=O)Nc1ccc(C(=O)N2CCN(C)CC2)cc1 do in these assays?
CYP2C9 act: 1.1; CYP2C19 act: 1; Mac1 fbg enh: -1; CYP2C9 inhib: -9; Mac1 fbg inh: -30; CYP2C19 inh: 3

What do the screens show for `COc1ccccc1C(=O)Nc1c2c(nn1-c1cccc(C)c1C)CS(=O)C2` (stereo unspecified)?
CYP2C9 act: 0.7; CYP2C19 act: 0.6; Mac1 fbg enh: 0; CYP2C9 inhib: 26; Mac1 fbg inh: -25; CYP2C19 inh: 40

What do the screens show for `CC(NC(=O)NC1CCCCC1)C(c1cccs1)N1CCN(C)CC1` (stereo unspecified)?
CYP2C9 act: 0.9; CYP2C19 act: 1; Mac1 fbg enh: 1; CYP2C9 inhib: 11; Mac1 fbg inh: -34; CYP2C19 inh: -2

How did O=C1N=C(N2CCN(c3cccc4ccccc34)CC2)S/C1=C/c1cccs1 do in these assays?
CYP2C9 act: 1.1; CYP2C19 act: 0.5; Mac1 fbg enh: -2; CYP2C9 inhib: -6; Mac1 fbg inh: 1; CYP2C19 inh: 54*

Results for c1ccc(C2CC(c3ccccc3)n3ncnc3N2)cc1 (stereo unspecified) ?
CYP2C9 act: 0.5; CYP2C19 act: 0.1; Mac1 fbg enh: -2; CYP2C9 inhib: 45; Mac1 fbg inh: -6; CYP2C19 inh: 93*

How did CCOc1ccc(C(CC(=O)O)NC(=O)c2ccco2)cc1OC (stereo unspecified) do in these assays?
CYP2C9 act: 1.2; CYP2C19 act: 1.1; Mac1 fbg enh: -1; CYP2C9 inhib: -16; Mac1 fbg inh: 12; CYP2C19 inh: -11

What do the screens show for `Cc1nc(-c2c(-c3ccc(O)cc3O)noc2C(F)(F)F)cs1`?
CYP2C9 act: 1.1; CYP2C19 act: 0.3; Mac1 fbg enh: -6; CYP2C9 inhib: -14; Mac1 fbg inh: 38; CYP2C19 inh: 71*

What do the screens show for `CC1=CC(C)(C)N2C(=O)C3(C(C#N)=C(N)OC4=C3C(=O)CC(C)(C)C4)c3c(C)c(C)cc1c32` (stereo unspecified)?
CYP2C9 act: 0.9; CYP2C19 act: 0.9; Mac1 fbg enh: -1; CYP2C9 inhib: 9; Mac1 fbg inh: 4; CYP2C19 inh: 8

What do the screens show for `Cc1ccc(Nc2nc(N3CCN(C)CC3)nc(N)c2[N+](=O)[O-])cc1C`?
Mac1 fbg enh: 20; Mac1 fbg inh: 14
